The text below walks through data of the supplement of paper PMC6555819.

Assay in all cases: PBM binding z-score (relative to random genomic background probes); higher = stronger binding; sequences stand for … in GC…GCGATTGACAGCGTAGAATGAAGG
The test system of experiment [1] is RARb homodimer (NR concentration 270 nM). In short, it runs like this:
(§1)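 For binding z-scores, the reference was random background probes on custom Agilent 4×180K protein-binding microarrays. These arrays were incubated 1 h with ligand-free nuclear receptor dimers in PBS pH 7.4, 2% milk, 0.02% Triton X-100, 1 mM DTT, 0.2 mg/mL BSA and 0.4 mg/ml salmon testes DNA. Fluorescence was scanned after antibody detection of each partner (one per run) and regression-normalized.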

Experiment [2] concerns RARg:RXRa (NR concentration 270 nM, RXRa partner concentration 90 nM). In short, it runs like this: as §1
The test system of experiment [3] is RARg homodimer (NR concentration 270 nM). In short, it runs like this:
as §1

Experiment [4] has as its system RXRa DBDmut IVT, anti-RXR (DBD mutation: RXRa K156A/R161A, NR concentration 90 nM). A digest of the protocol:
as §1

Experiment [5] deals with RXRa homodimer (NR concentration 180 nM). In short, it runs like this:
as §1

Experiment [6] concerns THRa:RXRa (NR concentration 90 nM, RXRa partner concentration 90 nM). In short, it runs like this: as §1
In experiment [7] the test system is THRa homodimer (NR concentration 90 nM). A digest of the protocol: as §1
For experiment [8], the system named is VDR homodimer (NR concentration 270 nM). A digest of the protocol:
as §1

Take AACACAGGGTCACTAGGCCAGAGTAGGTACGAAT: the PBM binding z-score in experiment [1] turned out to be 3.3; in experiment [2] it was 5.06; in experiment [3], 4.83; in experiment [4] it was 2.79; in experiment [5], 5.24; in experiment [6], 3.3. For the same sequence, the figures for the PBM binding z-score in experiment [7] and in experiment [8] were 1.02 and 2.44, respectively.
In the case of GGAACGAGGGCAAGTTCATAGCAGAGTTTGATGG, the PBM binding z-score in experiment [1] was found to be 2.84; in experiment [2] it was 2.99; in experiment [3], 3.16; in experiment [4], 3.64; in experiment [5] it was 2.16; in experiment [6] it was 2.35. The PBM binding z-score was 0.375 in experiment [7] and 5.08 in experiment [8].
Regarding TTACCAAGGTGAGCTAAGGTCGTTGATCCAACTC, the PBM binding z-score is 1.72 in experiment [1]; 1.56 in experiment [2]; 1.15 in experiment [3]; -0.158 in experiment [4]; 1.65 in experiment [5]; 4.71 in experiment [6]. Further, the PBM binding z-score is 2.41 in experiment [7] and 1.29 in experiment [8].
Regarding CGTCCAAGGTCATAGGAGGTCAGTGACGACAGAT, the PBM binding z-score in experiment [1] was 5.23; in experiment [2] it was 6.83; in experiment [3] it was 7.27; in experiment [4] it was 4.28; in experiment [5], 7.54; in experiment [6], 5.3. For the same sequence, the PBM binding z-score in experiment [7] worked out at 3.25; in experiment [8] it was 4.76.
As to AGTCAAAGTTCACTAGGTAACGTATGATTCAGCT, the PBM binding z-score in experiment [1] came out at 3.72; in experiment [2], 4.86; in experiment [3], 5.88; in experiment [4], 4.22; in experiment [5], 3.76; in experiment [6], 2. Moreover, the PBM binding z-score turned out to be 0.141 in experiment [7] and 3.34 in experiment [8].
TCATATAGTTAAACAGGTGAAAGTCCGTAAGTTA: the PBM binding z-score turned out to be 0.84 in experiment [1]; 0.464 in experiment [2]; 0.347 in experiment [3]; 1.57 in experiment [4]; 1.04 in experiment [5]; 0.679 in experiment [6]. For the same sequence, the PBM binding z-score in experiment [7] is 0.485; in experiment [8], 0.667.
As to TCTTGTAGATCAAGCAGGTTAACAAAGCCTGAGT, the PBM binding z-score is 0.14 in experiment [1]; 0.253 in experiment [2]; 0.0907 in experiment [3]; 0.714 in experiment [4]; 0.594 in experiment [5]; 0.705 in experiment [6]. Besides, the PBM binding z-score in experiment [7] is -0.265; in experiment [8], 0.178.
